One assay addresses Albumin (Bos taurus) (UniProt P02769). Kind of assay: bovine serum albumin binders on microarray, profiling panel, artefact control for SMM control protein annotation, biochemical, small-molecule microarray, Alexa647 label, 635/667 nm fluorescence (AID 1118).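 Note: score merges 667 nm emission intensity and signal-to-noise per printed compound spot.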 The note with it: BSA-A647 binding, fluorescence 635 nm, higher = more signal.
Assay [1] is described as follows: small-molecule microarray binders of probe aXIP, primary screen, biochemical, NeuroSMM set, 635/667 nm fluorescence (AID 1119).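 Note: probe is the protein aXip251-270 applied at 1 µg/mL to compound-printed slides; binding of probe to printed compounds measured as 667 nm fluorescence plus signal to noise.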 The note with it: higher = more signal, called active from +8 up or from −8 down.
Assay [2] is described as follows: small-molecule binders of probe aNOTCH3, primary screen, biochemical, small-molecule microarray, 635/667 nm fluorescence (AID 1120).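 Note: probe is a biotin-tagged antibody raised against NOTCH3 rather than NOTCH3 protein; score merges spot fluorescence near 667 nm with spot signal to noise.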 As to conditions: higher = more signal.
The nature of assay [3]: small-molecule binders of probe aNOTCH2, primary screen, biochemical, small-molecule microarray, 635/667 nm fluorescence (AID 1121).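 Note: score merges feature fluorescence read at 667 nm with its signal to noise.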 The note with it: higher = more signal.
In assay [4] the target is Carbonic anhydrase 2 (Homo sapiens) (UniProt P00918). Briefly: CAII small-molecule binders, profiling panel, biochemical, small-molecule microarray, Alexa647-labelled CAII (AID 1122). As to conditions: CAII-A647 binding fluorescence, higher = more signal.
The nature of assay [5]: COS7 lysate on small-molecule microarray, probe aHis, 635 nm (AID 1123).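 Note: z-score combines 667nm fluorescence intensity with signal-to-noise per printed compound spot.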 As to conditions: COS7 cell lysate, fluorescence, higher = more signal.
The nature of assay [6]: compound binding in COS7 lysate, probe aLAP1, primary screen, cell lysate, small-molecule microarray (AID 1124).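 Note: lysate comes from COS7 cells expressing LAP1 and is applied at 0.3 µg/mL; score merges spot fluorescence near 667 nm with signal-to-noise over triplicate slides.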 The note with it: probe aLAP1, fluorescence, higher = more signal.
In the next assay the test system is Sam68 (KHDRBS1). Briefly: Sam68 small-molecule binders, primary screen, biochemical, small-molecule microarray, 635 nm fluorescence (AID 1125).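 Note: score merges 667 nm channel intensity with signal to noise over triplicate slides.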 The note with it: small-molecule microarray binding, higher = more signal.
The test system of assay [7] is Chordin-like protein 2 (CHRDL2). Briefly: CHRDL2 small-molecule binders, primary screen, biochemical, small-molecule microarray, 635 nm fluorescence (AID 1126).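 Note: printed compound slides probed with Chrdl2 protein at 4 µg/mL for 1 h at 4 C; score merges 667 nm emission intensity with signal to noise over three replicate slides.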 The note with it: small-molecule microarray binding, fluorescence 635 nm; higher = more signal.
For assay [8], the target named is Concanavalin-A (Canavalia ensiformis) (UniProt P02866). Briefly: ConA small-molecule binders, primary screen, artefact control for SMM control protein annotation, biochemical, small-molecule microarray, Alexa647 label, 635 nm (AID 1127).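 Note: z combines 667 nm emission intensity with signal-to-noise across three replicate slides.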 The note with it: ConA-A647 binding fluorescence, higher = more signal.

Calls of active or inactive are those of the source.

Chain of Albumin (Bos taurus) (P02769 whole entry, looked up): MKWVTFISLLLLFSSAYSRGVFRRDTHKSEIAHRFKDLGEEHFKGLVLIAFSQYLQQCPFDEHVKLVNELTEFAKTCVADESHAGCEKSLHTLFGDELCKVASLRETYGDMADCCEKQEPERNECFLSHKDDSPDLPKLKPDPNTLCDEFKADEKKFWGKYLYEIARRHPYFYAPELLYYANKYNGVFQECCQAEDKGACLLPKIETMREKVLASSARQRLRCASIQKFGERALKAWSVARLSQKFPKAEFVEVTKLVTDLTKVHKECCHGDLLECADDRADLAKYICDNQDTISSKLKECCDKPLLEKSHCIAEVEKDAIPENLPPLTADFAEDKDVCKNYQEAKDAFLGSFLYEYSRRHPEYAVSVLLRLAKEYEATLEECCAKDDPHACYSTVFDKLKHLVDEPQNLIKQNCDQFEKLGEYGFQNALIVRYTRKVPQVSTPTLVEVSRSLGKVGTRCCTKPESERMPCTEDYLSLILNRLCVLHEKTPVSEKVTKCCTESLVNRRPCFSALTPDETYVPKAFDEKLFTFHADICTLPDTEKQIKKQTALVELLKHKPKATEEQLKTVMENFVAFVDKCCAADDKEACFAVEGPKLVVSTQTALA
Chain of Concanavalin-A (Canavalia ensiformis) (P02866 whole entry, looked up): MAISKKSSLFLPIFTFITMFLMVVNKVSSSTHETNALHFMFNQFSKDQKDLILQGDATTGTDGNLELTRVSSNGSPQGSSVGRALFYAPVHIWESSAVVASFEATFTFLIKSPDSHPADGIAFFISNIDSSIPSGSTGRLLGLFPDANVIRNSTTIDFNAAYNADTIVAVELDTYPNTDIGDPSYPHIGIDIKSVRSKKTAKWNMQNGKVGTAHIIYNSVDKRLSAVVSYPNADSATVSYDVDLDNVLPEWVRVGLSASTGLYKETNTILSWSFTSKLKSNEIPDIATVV

Turning to `C=C1C(=O)C=C2CN(C(=O)c3ccccc3)[C@@](Cc3ccc(F)cc3)(C(=O)OC)[C@@H]12`, the composite z-score with Albumin (Bos taurus) amounted to 1.03; in assay [2], 0.693; in [3], 0.009; in [4], 0.5; in assay [5], 2.76; in assay [6] it was 0.942. Further, the composite z-score was 1.34 in the assay on Sam68 (KHDRBS1), -0.775 in assay [7] and 1.14 in assay [8]. The composite Z-score in assay [1] is 0.114 (inactive).

Take `C=CCNC(=O)[C@H]1[C@@H]2C(=O)O[C@@H](c3ccccc3)[C@@H](c3ccccc3)N2[C@@H](c2ccc(OCCO)cc2)[C@]12C(=O)Nc1ccc(C#Cc3ccc(OC)cc3)cc12`: the composite z-score turned out to be 0.404 with Albumin (Bos taurus); 0.146 in assay [2]; 0.0805 in [3]; 0.386 in [4]; 2.34 in [5]; 0.315 in [6]. Also, the results for the composite z-score (in the assay with Sam68 (KHDRBS1); in [7]; in assay [8]) were 1.3, 0.581 and 1.18, respectively. In addition, the composite Z-score in [1] is 0.637 (inactive).

As for `CCOC(=O)C=C1C[C@@H](c2cccc([N+](=O)[O-])c2)O[C@@H](c2cccc([N+](=O)[O-])c2)O1`, the composite z-score with Albumin (Bos taurus) is 0.817; in [2], 0.13; in assay [3], -0.125; in [4] it was 0.425; in assay [5], 2.07; in assay [6], 0.863. Besides, the results for the composite z-score (in the assay with Sam68 (KHDRBS1); in assay [7]; in [8]) were 1.32, 0.338 and 1.1, respectively. In addition, in assay [1], the composite Z-score was 0.636 (inactive).

Turning to `CCCN1C(=O)[C@@]2(c3ccc([N+](=O)[O-])cc3)CC(=O)N(C3CCCCC3)[C@@H]2c2ccc(CO)cc21`, the composite z-score is -0.328 with Albumin (Bos taurus); -0.15 in [2]; -0.112 in assay [3]; -0.139 in [4]; 0.361 in [5]; -0.435 in [6]. Besides, the composite z-score in the assay on Sam68 (KHDRBS1) stood at 0.268; in assay [7] it was 0.649; in assay [8], 0.31. In addition, in [1], the composite Z-score is 2.02 (inactive).

Consider `O=C1C2C=CC(C(O)C3CCCCC3)N(Nc3ccccc3F)C2C(=O)N1c1ccccc1` (stereo not given), for which the composite z-score worked out at 0.97 with Albumin (Bos taurus); 0.457 in assay [2]; 0.252 in assay [3]; 0.244 in assay [4]; 2.71 in assay [5]; 1 in [6]. The composite z-score amounted to 1.31 in the assay with Sam68 (KHDRBS1), 0.426 in assay [7] and 1.2 in assay [8]. Besides, the composite Z-score in assay [1] was 0.485 (inactive).

For `CCOC(=O)C1=C[C@@H](C(C)(C)C)N(S(=O)(=O)c2ccc(C)cc2)[C@H]1c1ccc(OC)cc1`, the composite z-score in the assay with Albumin (Bos taurus) was 0.847; in assay [2], 0.116; in [3] it was -0.0956; in assay [4] it was 0.392; in assay [5], 1.8; in assay [6] it was 0.315. The composite z-score amounted to 1.3 with Sam68 (KHDRBS1), 0.209 in [7] and 1.14 in [8]. Further, in assay [1], the composite Z-score was -0.244 (inactive).

In the case of `O=C1c2ccccc2[C@@]2(Cc3ccccc3N(CC(F)(F)F)C2=O)[C@H](c2ccc(CO)cc2)N1Cc1ccccc1`, the composite z-score with Albumin (Bos taurus) was -0.507; in [2], 0.0698; in [3], -0.219; in assay [4] it was -0.13; in [5] it was -0.211; in assay [6], 0.0163. Moreover, the composite z-score in the assay with Sam68 (KHDRBS1) is 0.166; in [7] it was 0.62; in [8] it was 0.0118. In assay [1], the composite Z-score is -0.207 (inactive).

On to `CC(C)[Si](C#Cc1ccccc1)(O[C@H](c1ccccc1)c1cn(Cc2ccccc2)nn1)C(C)C`, for which the composite z-score in the assay with Albumin (Bos taurus) was 0.939; in assay [2] it was -0.127; in assay [3], -0.189; in assay [4] it was 0.57; in [5], 0.467; in [6], 0.471. The values for the composite z-score (with Sam68 (KHDRBS1); in assay [7]; in assay [8]) were 0.879, 0.664 and 1.17, respectively. In addition, in [1], the composite Z-score is 0.708 (inactive).

As for `CC(C)(C)OC(=O)CC[C@@]1(C(N)=O)N=C(c2ccc(OCCCO)cc2)O[C@@H]1c1ccccc1CN=[N+]=[N-]`, the composite z-score with Albumin (Bos taurus) was found to be 0.818; in [2], 0.651; in assay [3], 0.27; in assay [4] it was 0.876; in assay [5], 3.13; in assay [6], 1.12. For the same compound, the composite z-score turned out to be 0.914 in the assay on Sam68 (KHDRBS1), 0.312 in assay [7] and 0.933 in [8]. Further, the composite Z-score in [1] is -0.0657 (inactive).

Consider `COC(=O)[C@@]1(Cc2ccc(F)cc2)[C@H]2c3cc(C(=O)N4CCCC4)n(Cc4ccc(OC(F)(F)F)cc4)c3C[C@H]2CN1C(=O)c1ccccc1`, for which the composite z-score with Albumin (Bos taurus) is 0.435; in assay [2] it was 0.0026; in assay [3] it was -0.0108; in assay [4], 0.861; in assay [5] it was 1.96; in assay [6], 0.32. The composite z-score in the assay with Sam68 (KHDRBS1) was -0.701; in assay [7], -0.0979; in assay [8], -0.484. Also, in assay [1], the composite Z-score was -0.328 (inactive).

As to `O=C1O[C@H](c2ccccc2)[C@H](c2ccccc2)N2[C@H]1[C@@H](C(=O)O)[C@]1(C(=O)Nc3ccccc31)[C@H]2c1ccc(OCCO)cc1`, the composite z-score in the assay with Albumin (Bos taurus) worked out at 1.03; in assay [2], 0.0576; in [3] it was 0.024; in assay [4], 0.749; in assay [5], 1.79; in assay [6], 0.59. Besides, the composite z-score in the assay with Sam68 (KHDRBS1) is 1.16; in assay [7] it was -0.192; in assay [8], 0.864. Also, in assay [1], the composite Z-score is -0.617 (inactive).

With `CC(C)C[C@H]1NC(=O)CNC(=O)[C@@]23C(=O)N[C@@H](Cc4ccccc4)C2[C@H](C)[C@@]2(C)O[C@H]2C3/C=C/C/C=C\CNC1=O` (stereo not given in full), the composite z-score is 0.591 in the assay with Albumin (Bos taurus); -0.0984 in [2]; -0.133 in assay [3]; 0.392 in assay [4]; 0.677 in [5]; 0.248 in [6]. The composite z-score in the assay on Sam68 (KHDRBS1) came to 0.258; in [7], 0.599; in [8] it was 0.0947. The composite Z-score in [1] is -0.0443 (inactive).

Take `COC(=O)C[C@H]1O[C@]2(C(=O)N(C)c3ccccc32)[C@@H](C)[C@@H]1[Si](C)(C)c1ccccc1`: the composite z-score is -0.0967 with Albumin (Bos taurus); 0.16 in assay [2]; -0.171 in assay [3]; 0.288 in [4]; 0.198 in [5]; 0.216 in assay [6]. Further, the composite z-score was determined as 0.898 in the assay on Sam68 (KHDRBS1), 0.816 in assay [7] and 0.593 in assay [8]. Also, the composite Z-score in [1] is -0.142 (inactive).

Regarding `COc1ccc(NN2C(C(O)c3ccc(F)cc3)C=CC3C(=O)N(C4CCCCC4)C(=O)C32)cc1` (stereo not given), the composite z-score in the assay with Albumin (Bos taurus) was 0.861; in assay [2], 0.183; in assay [3], -0.0161; in assay [4] it was 0.649; in assay [5], 1.39; in [6], 0.0892. Further, the values for the composite z-score (with Sam68 (KHDRBS1); in assay [7]; in assay [8]) were 1.29, -0.0299 and 1.13, respectively. The composite Z-score in [1] is -0.0189 (inactive).

Source of the values: PubChem BioAssay.
